Test results from PubChem BioAssay (EPA / NIEHS).
Where “and” joins values, the source holds several entries; their conditions need not be identical. Equal entries are not always repeated. Calls of active or inactive are those of the source. Rule for the calls: active = hit-call score of the fitted dose curve at least 0.9, where 1 is the maximum; inactive = score below 0.9.

test: BSK_BE3C_SRB: Viability Assessment in the BioMAP Diversity Plus: BE3C Assay (AID 2283028); details: primary human bronchial epithelial cells;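 for AC50: fitted both ways so AC50 may mark signal gain or loss versus DMSO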
Experimental: BSK_BE3C is a cell-based, multiplexed-readout assay that uses bronchial epithelial cell, a human lung primary cell, with measurements taken at 24 hours after chemical dosing in a 96-well plate.BSK_BE3C_SRB is an assay component measured in the BSK_BE3C assay. It measures 0.1% sulforhodamine related to cell death using Sulforhodamine staining technology.Data from the assay component BSK_BE3C_SRB was analyzed into 1 assay endpoint. This assay endpoint, BSK_BE3C_SRB, was analyzed with bidirectional fitting relative to DMSO as the negative control and baseline of activity. Using a type of viability reporter, gain or loss-of-signal activity can be used to understand changes in the signaling. Furthermore, this assay endpoint can be referred to as a primary readout, because this assay has produced multiple assay endpoints where this one serves a signaling function. To generalize the intended target to other relatable targets, this assay endpoint is annotated to the cell morphology intended target family, where the subfamily is cell conformation.
The levels of cell surface (or secreted, indicated by the prefix "s") biomarker endpoints were measured by ELISA. Overt cytotoxicity to cells in confluent adherent cultures (all systems other than the BT system) was assessed by measuring total protein levels using sulforhodamine B (SRB) staining in parallel cultures at the time of biomarker measurements, indicated as SRB endpoints. For proliferation assays for adherent cell types, individual cell types are cultured at sub-confluence and relative cell numbers quantified by SRB staining at time points optimized for each system (48 h: 3C and CASM3C systems; 72 h: BT and HDF3CGF systems; 96 h: SAg system). SRB was performed by staining cells with 0.1% SRB after fixation with 10% TCA and reading wells at 560 nm.Viability and proliferation of PBMC (T cells) was quantified by Alamar Blue reduction for the SAg and BT systems. For PBMC viability (referred to as PBMC Cytotoxicity within the assay endpoint names), cells were plated (75,000/well in a 96-well plate) and then chemical samples added for 1 h before addition of activators, SEB and TSST-1 (20 ng/mL final concentration each). Cells were incubated for 90 h. Then, Alamar Blue (20 uL/well) (Invitrogen, Cat DAL1100) was added for 6 h, and the plates were read with a fluorescence microplate reader at 546/580 nm (excitation/emission). For PBMC proliferation, cells were plated and activated as above but incubated for only 16 h prior to addition of Alamar Blue. Plates were read after 6 h.

| Structure (SMILES) | outcome | AC50 |
| --- | --- | --- |
| Cc1ccccc1CO[C@@H]1C[C@@]2(C(C)C)CC[C@]1(C)O2 | inactive | – |
| CCSC(=O)N(CC)C1CCCCC1 | inactive | – |
| Clc1ccc(C(c2ccccc2Cl)C(Cl)(Cl)Cl)cc1 (stereo not given) | inactive | – |
| CCC(C)c1cc([N+](=O)[O-])cc([N+](=O)[O-])c1O (stereo not given) | inactive | – |
| Cc1ccccc1O | inactive | – |
| Clc1ccc(C(Cl)(Cl)Cl)cc1 | inactive | – |
| O=C(O)C(F)(F)C(F)(F)C(F)(F)C(F)(F)C(F)(F)F | inactive | – |
| Cc1cc(O)ccc1Cl | inactive | – |
| O=C(N[C@H]1CN2CCC1CC2)c1cc2ccoc2cn1 | inactive | – |
| CCCCCCOC(=O)c1ccccc1C(=O)OCCCCCC | inactive | – |
| O=S(=O)(O)C(F)(F)C(F)(F)C(F)(F)C(F)(F)C(F)(F)C(F)(F)F | inactive | – |
| CC(C)(O)C(=O)Nc1ccc([N+](=O)[O-])c(C(F)(F)F)c1 | inactive | – |
| NS(=O)(=O)C(F)(F)C(F)(F)C(F)(F)C(F)(F)C(F)(F)C(F)(F)C(F)(F)C(F)(F)F | – | 25.8 µM (active) and 51.3 µM (active) |
| CCOCCOC(C)=O | inactive | – |
| Cc1cccc(C)c1N | inactive | – |
| Oc1ccc(Cl)cc1Cl | inactive | – |
| O=C(NC(=O)c1c(F)cccc1F)Nc1cc(Cl)c(OC(F)(F)C(F)F)c(Cl)c1 | inactive | – |
| Nc1ccc(-c2ccc(N)cc2)cc1 | inactive | – |
| CCCN(CCC)N=O | inactive | – |
| CC#Cc1cc(C)nc(Nc2ccccc2)n1 | inactive | – |

| Structure (SMILES) | outcome | AC50 |
| --- | --- | --- |
| ClC(Cl)=C(c1ccc(Cl)cc1)c1ccc(Cl)cc1 | inactive | – |
| Sc1ccccc1 | inactive | – |
| CCC(C)(CC)c1cc(NC(=O)c2c(OC)cccc2OC)on1 | inactive | – |
| O=C(NC(=O)c1cc(F)c(F)cc1Cl)Nc1cc(F)ccc1N1CCC(C(=O)O)CC1 | inactive | – |
| CCNc1nc(NC(C)C)nc(SC)n1 | inactive | – |
| ClC1=C(Cl)[C@]2(Cl)[C@@H]3[C@@H]4C[C@@H]([C@H]5O[C@@H]45)[C@@H]3[C@@]1(Cl)C2(Cl)Cl | inactive | – |
| Cc1cc(-c2ccc(N)c(C)c2)ccc1N | inactive | – |
| CN(C)c1nc(=O)n(C2CCCCC2)c(=O)n1C | inactive | – |
| CC(C)C(=O)OCC(C)(C)C(OC(=O)C(C)C)C(C)C (stereo not given) | inactive | – |
| Clc1ccc(Cl)cc1 | inactive | – |
| CCC(C)(c1ccc(O)cc1)c1ccc(O)cc1 | inactive | – |
| N#Cc1ccc(N(CC(N)=O)CC(F)(F)F)cc1C(F)(F)F | inactive | – |
| C[C@]12CCC(=O)C=C1CC[C@@H]1[C@@H]2CC[C@@]2(C)[C@H]1CC[C@]2(C)O | inactive | – |
| C[C@]12CCC(=O)C=C1CC[C@@H]1[C@@H]2CC[C@]2(C)C(=O)CC[C@@H]12 | inactive | – |
| CO/C=C(/C(=O)OC)c1ccccc1COc1cccc(C(F)(F)F)n1 | inactive | – |
| CCCCCCCCCc1ccc(O)cc1 | – | 15.1 µM (active) |
| CC(c1ccc(O)cc1)(c1ccc(O)cc1)c1ccc(O)cc1 | inactive | – |
| COc1ccc(O)c(C(C)(C)C)c1 | inactive | – |
| ClC1=C(Cl)[C@]2(Cl)[C@@H]3[C@H]4C[C@H]([C@@H]5O[C@H]45)[C@@H]3[C@@]1(Cl)C2(Cl)Cl | inactive | – |
| Cc1ccccc1[N+](=O)[O-] | inactive | – |
